These results are taken from PubChem BioAssay (Tox21).

For assay [1], the target named is Nuclear receptor subfamily 1 group I member 3 (Homo sapiens) (UniProt Q14994). Put plainly: qHTS assay to identify small molecule antagonists of the constitutive androstane receptor (CAR) signaling pathway (AID 1224838; active means well fitted curve in the direction sought with a large enough effect in the repeat runs; an effect the other way counts as inactive or inconclusive;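 further: HepG2 cells stably expressing hCAR with CYP2B6 luciferase reporter stimulated by CITCO; nearly all actives have a fitted effect of over 40% in size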; further: potency means the concentration at half of the fitted maximal effect). The procedure, abridged: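 Reporter luminescence was quantified after 24 h exposure of hCAR/CYP2B6-2.2kb double-stable HepG2 cells to compounds at 15 concentrations in the presence of 50 nM CITCO final.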
(In general: In qHTS, concentration-response curves come from the screen itself.)

Assay [2] has the same target. The assay is described as follows: qHTS assay to identify small molecule agonists of the constitutive androstane receptor (CAR) signaling pathway (AID 1224839; active means well fitted curve in the direction sought with a large enough effect in the repeat runs; an effect the other way counts as inactive or inconclusive; further: nearly all actives have a fitted effect of over 15% in size; further: potency means the concentration at half of the fitted maximal effect;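 on activation: HepG2 cells stably carrying human CAR and a CYP2B6 luciferase reporter; series mostly up to about 92 µM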). The procedure, abridged:
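In this screen, CAR-driven CYP2B6 promoter activity is measured by luminescence in HepG2-CYP2B6-hCAR cells after 24 h with test compounds and 0.75 uM PK11195 (final concentration).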

Assay [3] in a line: qHTS assay to identify small molecule antagonists of the estrogen related receptor signaling pathway with the pleiotropic PPARgamma coactivator (PGC) from Tox21 10K library - cell viability counter screen (AID 1224840; active means well fitted cell-killing curve with a large enough effect in the repeat runs, not every such curve was filed as active; further: nearly all actives have a fitted effect of over 40% in size; further: potency means the concentration at half of the fitted maximal effect). A digest of the protocol: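 Here the PGC/ERR cells serve as a cytotoxicity control: they are exposed to compounds for 17.5 hours at 37 C, and live-cell signal is quantified using CellTiter-Fluor fluorescence.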

Assay [4] concerns the target Thyrotropin receptor (Homo sapiens) (UniProt P16473). Put plainly: qHTS assay to identify small molecule agonists of the thyroid stimulating hormone receptor (TSHR) signaling pathway (AID 1224843). Further: nearly all actives have a fitted effect of over 45% in size. The procedure, abridged: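 Steps: seed 800 TSHR-HEK293 cells per well; add test compound and hold 30 min at ambient temperature; dispense cAMP-d2 then anti-cAMP cryptate; incubate 1 h at ambient; measure fluorescence intensity.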

Assay [5] can be described thus: qHTS assay to identify small molecule agonists of the hypoxia (HIF-1) signaling pathway - cell viability counter screen (AID 1224844). Further: nearly all actives have a fitted effect of over 50% in size. A digest of the protocol:
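Multiplexed with the HRE beta-lactamase assay, this viability read used CellTiter-Glo luminescence (30 min, RT) on HRE-bla ME-180 cells treated 17 hrs with compounds in 0.5% dialyzed FBS medium.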

Assay [6] can be described thus: qHTS assay to identify small molecule agonists of H2AX (AID 1224845; active means well fitted activation curve with a large enough effect in the signal ratio in the repeat runs, not every such curve was filed as active; the % refers to the signal ratio; further: potency means the concentration at half of the fitted maximal effect). The procedure, abridged: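 Wild-type CHO-K1 cells, plated overnight, exposed 3hr at 37C to 15 concentrations (0.76% DMSO final). Lysed, then HTRF anti-pH2AX (S139) cryptate and anti-H2AX-d2 antibodies, 24 hr room temperature; 665/620 nm emission read.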
Assay [7] is described as follows: qHTS assay to identify small molecule agonists of H2AX - cell viability counter screen (AID 1224847). Further: nearly all actives have a fitted effect of over 30% in size. Further: potency means the concentration at half of the fitted maximal effect. The procedure, abridged:
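Read-out: CellTiter-Glo luminescence, 30 min RT. Cells: wild-type CHO-K1, 1000/well, 10% FBS, plated overnight at 37C. Treatment: 15 concentrations, 3 hr, 37C, 0.76% DMSO.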

A short description of assay [8]: qHTS assay to identify small molecule antagonists of the estrogen related receptor signaling pathway with the pleiotropic PPARgamma coactivator (PGC) from Tox21 10K library (AID 1224841; call rule not given here; further: series mostly up to about 92 µM; actives are mostly falling curves and most rising ones were filed inactive; nearly all actives have a fitted effect of over 50% in size). The procedure, abridged: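 Each well held 2,000 PGC/ERR cells, pre-incubated six hours (37 C, 5% CO2). Test substances in DMSO were added by pin tool and left for 18 h at 37 C before luciferase detection by One-Glo.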

A short description of assay [9]: qHTS assay to identify small molecule agonists of the estrogen related receptor signaling pathway with the pleiotropic PPARgamma coactivator (PGC) from Tox21 10K library (AID 1224842; active means well fitted curve in the direction sought with a large enough effect in the repeat runs; an effect the other way counts as inactive or inconclusive; further: nearly all actives have a fitted effect of over 15% in size). A digest of the protocol: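 PGC/ERR reporter cell line, 2,000 cells per well, incubated 6 h at 37 C before 23 nL compound in DMSO was added. After 18 h at 37 C, One-Glo luminescence read following 30 min at room temperature.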

Assay [10] can be described thus: qHTS assay to identify small molecule agonists of the hypoxia (HIF-1) signaling pathway (AID 1224846; active means well fitted activation curve with a large enough effect in the signal ratio in the repeat runs, not every such curve was filed as active; the % refers to the signal ratio). The procedure, abridged: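 Hypoxia-pathway activation was scored as increased beta-lactamase from an HRE-controlled reporter in ME-180 cells; plated at 2,000 cells per well with 0.5% dialyzed FBS, they were exposed 17 hrs to compounds and then given CCF4-AM.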

Several values for one entry are separate records, joined by “and”; a condition that tells them apart may be missing. Identical values can stand only once. Inconclusive results are not listed. More than one record can exist for a structure, and the calls need not agree. Activity calls are given as the source filed them. Unless noted, the call rests on the fitted dose curve.
On the % scale 0 is the no-effect control and ±100 the full control effect.

Chain of Thyrotropin receptor (Homo sapiens) (P16473 whole entry, looked up): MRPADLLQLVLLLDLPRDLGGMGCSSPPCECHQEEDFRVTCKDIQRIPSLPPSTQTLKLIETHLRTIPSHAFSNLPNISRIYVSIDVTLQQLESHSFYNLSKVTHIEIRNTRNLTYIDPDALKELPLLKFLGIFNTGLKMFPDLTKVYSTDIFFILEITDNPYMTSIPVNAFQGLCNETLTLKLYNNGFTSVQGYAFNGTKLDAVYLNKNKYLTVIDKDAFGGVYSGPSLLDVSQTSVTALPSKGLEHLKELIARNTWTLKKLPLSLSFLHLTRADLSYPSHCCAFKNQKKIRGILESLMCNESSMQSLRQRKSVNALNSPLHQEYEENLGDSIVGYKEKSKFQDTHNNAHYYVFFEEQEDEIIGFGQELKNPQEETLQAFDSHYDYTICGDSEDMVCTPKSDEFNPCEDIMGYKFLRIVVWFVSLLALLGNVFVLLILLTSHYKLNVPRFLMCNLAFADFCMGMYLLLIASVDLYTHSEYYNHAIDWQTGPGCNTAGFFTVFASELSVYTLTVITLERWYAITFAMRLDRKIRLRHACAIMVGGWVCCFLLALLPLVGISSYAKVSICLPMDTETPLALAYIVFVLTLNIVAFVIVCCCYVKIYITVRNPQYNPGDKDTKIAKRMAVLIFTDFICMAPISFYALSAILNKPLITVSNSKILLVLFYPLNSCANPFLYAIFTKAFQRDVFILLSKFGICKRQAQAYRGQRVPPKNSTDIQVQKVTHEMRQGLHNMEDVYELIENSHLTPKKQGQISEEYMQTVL
Chain of Nuclear receptor subfamily 1 group I member 3 (Homo sapiens) (Q14994 whole entry, looked up): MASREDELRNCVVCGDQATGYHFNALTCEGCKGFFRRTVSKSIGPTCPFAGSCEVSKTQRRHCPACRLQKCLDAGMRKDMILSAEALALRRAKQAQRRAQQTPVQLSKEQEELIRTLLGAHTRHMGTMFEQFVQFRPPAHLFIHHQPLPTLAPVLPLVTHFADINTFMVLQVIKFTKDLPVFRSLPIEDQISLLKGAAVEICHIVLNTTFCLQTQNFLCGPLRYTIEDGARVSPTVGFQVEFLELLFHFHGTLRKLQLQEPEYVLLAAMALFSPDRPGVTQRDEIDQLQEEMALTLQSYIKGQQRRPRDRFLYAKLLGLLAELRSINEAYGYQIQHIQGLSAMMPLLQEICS

Turning to `NNc1nncc2ccccc12`, the Potency result in assay [1], in assay [5] and in [7] was “inactive” in each case. Moreover, the Potency in assay [2] was 12.2 µM (active). Also, the activation was 12.7% [at 19 µM] (inactive) in assay [2] and -1.13% [at 19 µM] (inactive) in assay [4]. The viability change, negative = cytotoxic in [3] was 3.22% [at 19 µM] (inactive). In assay [6], the activation (H2AX phosphorylation) is 1% [at 31.6 µM] (inactive).
Take `COCCCOc1ccnc(CS(=O)c2nc3ccccc3[nH]2)c1C` (stereo unspecified): the Potency entry in [1], in assay [3], in assay [8], in assay [4], in assay [5] and in assay [6] was “inactive” throughout. The Potency result in [7] is “inactive”. Besides, the Potency in [2] was 6.83 µM (active). Besides, the molecule was called inactive in assay [9] and in assay [10].
`CC1CCC2CC1C2(C)C` (stereo unspecified): the Potency entry in [1], in [2], in assay [3], in assay [4], in assay [5] and in assay [6] was “inactive” in each case. The Potency result in [7] was “inactive”. Further, the call in assay [10] was inactive.
As for `Cc1cccnc1`, the Potency entry in [1], in assay [2], in assay [3], in [8], in assay [4] and in [5] was “inactive” throughout. The Potency result in [6] and in assay [7] was “inactive” throughout. For the same molecule, the outcome in [9] and in assay [10] was inactive.
Regarding `OCC(CO)(CBr)CBr`, the Potency entry in assay [1], in assay [2], in assay [3], in [8], in assay [4] and in assay [5] was “inactive” throughout. The Potency entry in assay [6] and in assay [7] was “inactive” each time. The call in assay [9] and in assay [10] was inactive.
With `CCCCCCCCCCCCc1ccccc1`, the Potency result in assay [1], in [2], in [3], in assay [8], in assay [4] and in assay [5] was “inactive” in each case. The Potency result in assay [6] and in assay [7] was “inactive” throughout. Further, the molecule was called inactive in [9] and in assay [10].
With `CCC(O)OC(O)CC` (stereo unspecified), the Potency result in assay [1], in [2], in [3], in [8], in assay [4] and in [6] was “inactive” throughout. For the same molecule, in assay [7], the Potency entry was “inactive”. Also, the outcome in [9] and in assay [10] was inactive.
Turning to `CCCCCOC(C)=O`, in assay [1], the Potency was 2.2 µM (active) and inactive. The Potency entry in [2], in assay [3], in assay [4], in [5], in assay [6] and in [7] was “inactive” each time. Also, the outcome in assay [10] was inactive.
Consider `CC(C)(N)CO`, for which the Potency result in [1], in [2], in assay [3], in [8], in [4] and in assay [6] was “inactive” throughout. Moreover, the Potency result in [7] is “inactive”. The call in assay [9] and in [10] was inactive.
As to `OCCOCCOCCO`, the Potency entry in assay [1], in [2], in assay [3], in [8], in assay [4] and in [5] was “inactive” each time. In addition, the Potency entry in assay [6] and in assay [7] was “inactive” in each case. Further, the molecule was called inactive in assay [9] and in assay [10].
With `CC[C@H](C)C(=O)O[C@H]1C[C@@H](C)C=C2C=C[C@H](C)[C@H](CC[C@@H]3C[C@@H](O)CC(=O)O3)[C@H]21`, the Potency result in [1], in assay [2], in assay [8], in assay [4] and in assay [6] was “inactive” throughout. Further, the Potency in assay [3] was 69.6 µM (active) and inactive; in assay [7], 115 µM (active) and inactive. In addition, the outcome in [9] and in [10] was inactive.
For `CC1=C(C)S(=O)(=O)CCS1(=O)=O`, the Potency entry in [1], in assay [3], in assay [8], in [5], in [6] and in assay [7] was “inactive” throughout. Moreover, in assay [2], the Potency was 3.01 µM (active). Also, the result in [9] and in assay [10] was inactive.
In the case of `CCCCC(CC)CO` (stereo unspecified), the Potency entry in [1], in assay [2], in assay [3], in [4], in assay [5] and in assay [6] was “inactive” throughout. Besides, in assay [7], the Potency result was “inactive”. The outcome in [10] was inactive.
On to `O=C(CC(C(=O)OC1CCCCC1)S(=O)(=O)O)OC1CCCCC1` (stereo unspecified), for which the Potency entry in assay [1], in assay [2], in assay [3], in [8], in assay [4] and in assay [6] was “inactive” each time. Further, the Potency entry in assay [7] was “inactive”. Further, the call in [9] and in assay [10] was inactive.
As to `CCCCCCCCCCCCS`, the Potency entry in assay [1], in assay [2], in [3], in [4], in assay [6] and in assay [7] was “inactive” each time. Further, the outcome in assay [10] was inactive.
Consider `O=C=NCCCCCCN=C=O`, for which the Potency in assay [1] was 23.8 µM (active) and inactive. The Potency entry in assay [2], in [3], in [4], in assay [5], in assay [6] and in assay [7] was “inactive” throughout. Further, in assay [10], the result was inactive.
Regarding `CC(=O)c1ccccc1`, the Potency result in assay [1], in assay [2], in assay [3], in [4], in assay [5] and in assay [6] was “inactive” each time. For the same molecule, the Potency entry in assay [7] is “inactive”. The molecule was classed as inactive in [10].
As for `CCCSc1ccc2nc(NC(=O)OC)[nH]c2c1`, the Potency result in [1], in assay [3], in assay [5] and in [7] was “inactive” in each case. The Potency in assay [2] was 9.44 µM (active). In assay [10], the molecule was classed as inactive.
Turning to `O=C(O)c1cc(O)c(O)c(O)c1`, the Potency result in assay [1], in assay [2], in assay [3], in [4], in [5] and in assay [7] was “inactive” throughout. For the same molecule, the molecule was called inactive in assay [10].
As for `CN(C)CCC(c1ccccc1)c1ccccn1` (stereo unspecified), the Potency entry in assay [1], in assay [2], in assay [3], in assay [4], in assay [6] and in assay [7] was “inactive” each time.
On to `C=CCNC(N)=S`, for which the Potency entry in assay [1], in [2], in [3], in assay [4], in assay [6] and in assay [7] was “inactive” each time. The molecule was classed as inactive in [10].
As for `Oc1cccc2ccccc12`, the Potency result in assay [1], in assay [3], in [4] and in assay [7] was “inactive” in each case. For the same molecule, the Potency in assay [2] is 62.8 µM (active) and 61.1 µM (active); in [6], 103 µM (active). For the same molecule, in [10], the outcome was inactive.
As to `O=C1CCC(N2C(=O)c3ccccc3C2=O)C(=O)N1` (stereo unspecified), the Potency entry in assay [1], in assay [2], in [3], in assay [4], in assay [5] and in [6] was “inactive” throughout. For the same molecule, the Potency entry in assay [7] was “inactive”.
As for `C#CCN(C)Cc1ccccc1`, the Potency result in assay [1], in assay [2], in [3], in assay [4], in [5] and in [6] was “inactive” throughout. Also, in assay [7], the Potency result is “inactive”.
As to `O=C(O)c1cc(=O)c2c(OCC(O)COc3cccc4oc(C(=O)O)cc(=O)c34)cccc2o1`, the Potency result in assay [1], in assay [2], in [3], in [4], in [6] and in assay [7] was “inactive” in each case.
Regarding `CC1=CC(=O)NS(=O)(=O)O1`, the Potency in assay [1] is 48.7 µM (active) and inactive. Also, the Potency entry in [2], in assay [3], in assay [4], in assay [5], in assay [6] and in [7] was “inactive” throughout. In addition, the molecule was called inactive in assay [10].
